Only some compounds are listed: those with a hit (about 2.9% of all), similar ones and a draw of the others.
a7 integrin act = activators of alpha7 integrin expression for muscular dystrophy | Potency, µM (top dose mostly 38.3 µM), actives largely listed as activators | 350,000 tested, 0.064% active | alpha7betagal myoblasts, beta-gal FDG fluorescence, 48 h; active = well fitted activation curve with a large enough effect; inconclusive = small, poorly fitted or top-dose-only effect; inactive = no such curve, though single readings can be large or run the other way; also: nearly all actives have a fitted effect of over 60% in size
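alpha7betagal+/- myoblasts (passage 13, 250/well) treated 48 h at 37C with compounds at 1:260 dilution of DMSO stock. Lysed, then beta-galactosidase activity read as FDG fluorescence (ex 480/em 540) after 30 min, with pre-read for autofluorescence.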
DRD3 agonist = activates the human D3 dopamine receptor; P35462; D3R DiscoveRx beta-arrestin cells, luminescence, 90 min; max activation, %; 410,000 tested, 0.58% active; AID 652048; in the data active = max activation above about 30%
Target sequence (P35462 whole entry, looked up): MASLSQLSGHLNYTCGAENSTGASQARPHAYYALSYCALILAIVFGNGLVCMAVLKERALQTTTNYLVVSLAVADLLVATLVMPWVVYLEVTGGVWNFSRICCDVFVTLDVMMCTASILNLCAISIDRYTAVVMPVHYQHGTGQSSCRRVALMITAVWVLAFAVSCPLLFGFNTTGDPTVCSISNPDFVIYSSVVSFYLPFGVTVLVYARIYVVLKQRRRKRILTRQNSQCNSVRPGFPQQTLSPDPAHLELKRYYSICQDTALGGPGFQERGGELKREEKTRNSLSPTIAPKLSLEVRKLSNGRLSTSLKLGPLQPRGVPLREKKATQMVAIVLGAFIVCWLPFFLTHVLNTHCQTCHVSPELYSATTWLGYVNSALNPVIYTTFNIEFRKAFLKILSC
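Cells at 1500/well, incubated overnight, then treated with pinned compounds (dopamine as control) for 90 min at 37 degrees C. DiscoveRx reagent added for 30 - 60 minutes at room temperature; luminescence read.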
DRD3 antagonist = D3 dopamine receptor (human) antagonism. P35462. D3R cells, DiscoveRx beta-arrestin luminescence, antagonist mode; active compounds read low. max response, negative = inhibition, %. 360,000 tested, 2.5% active; in the data active = max response below about -50%; inconclusive = no clear call, values can overlap the other calls
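Cells plated overnight at 1500 cells/well, then exposed to library compounds with dopamine controls for 90 minutes at 37 degrees C. DiscoveRx reagent added for 30–60 minutes at room temperature; luminescence read, quantitative HTS format.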
Each line names hits and unclear results; the compound was inactive in the other large screens.

CCOc1ccc(N2CC(C(=O)Nc3nnc(Cc4ccc(OC)c(OC)c4)s3)CC2=O)cc1 (stereo not given)	none
Clc1ccc(OCCCCCN2CCCC2)c(Br)c1	DRD3 antagonist -51.9
Cc1ccc(C)c(-c2cc(C(=O)Nc3sc(C)c(C)c3C(N)=O)c3ccccc3n2)c1	DRD3 agonist 46
Cc1cccc(-c2cc(C(=O)Nc3sc(C)c(C)c3C(N)=O)c3ccccc3n2)c1	none
Cc1ccc2nc(NCc3ccccc3Cl)c3nnnn3c2c1	none (no result: a7 integrin act, DRD3 antagonist)
Cc1cc(/C=C(/C#N)c2cccc(Cl)c2)c(C)n1C	none
COc1ccc2c(c1)C1(Nc3ccccc3-c3nc4ccccc4n31)C(=O)N2C (stereo not given)	DRD3 antagonist inconclusive
COc1ccc2ccccc2c1CN1CCN(C(=O)c2ccccc2)CC1	DRD3 antagonist inconclusive
CN(C)c1ccc(CNC(=O)c2ccc3nc(Cc4ccccc4)oc3c2)cc1	none (no result: a7 integrin act, DRD3 antagonist)
COc1ccc(CN=Cc2[nH]c3ccc(Br)c(Cl)c3c2O)cc1	DRD3 antagonist -74
COc1ccc(S(=O)(=O)N2CCOCC2)cc1NC(=O)c1ccc2c(c1)OCO2	DRD3 agonist 53.5
CC(C)[C@H](NC(=O)c1ccccc1F)C(=O)NCc1ccc(S(N)(=O)=O)cc1	none
COc1cc(CNC(C)(C)C)cc(Br)c1OCc1cccs1	none
COc1ccc(C(CNC(=O)c2oc3cc(Br)ccc3c2C)N2CCCCC2)cc1 (stereo not given)	DRD3 antagonist -86
Cc1ccc(C2C(C(=O)c3cc4ccccc4o3)=C(O)C(=O)N2CCN2CCOCC2)o1 (stereo not given)	DRD3 antagonist -56
Cc1nn2c(N3CCN(C)CC3)c3c(nc2c1-c1ccccc1)CCCC3	DRD3 antagonist -50.4
O=[N+]([O-])c1ccc(C=NNc2ccccc2)cc1	none
CC(CN1CCCCC1)OC(=O)C1c2ccccc2Oc2ccccc21 (stereo not given)	DRD3 antagonist -63
CC(C(=O)NC(C)(C)C)N(C(=O)CS(=O)CC(=O)Nc1ccc(F)cc1)C1CCCC1 (stereo not given)	DRD3 agonist 37
Cc1oc(-c2ccc(Cl)cc2)nc1CN1CCCC(C(=O)NCc2ccc(Cl)cc2)C1 (stereo not given)	none (no result: a7 integrin act, DRD3 antagonist)
CC(=O)NC1CCN(CC(=O)Nc2cccc([N+](=O)[O-])c2)CC1	none
CCN(c1cccc(C)c1)C1C(=O)c2ccccc2N1C(C)=O (stereo not given)	none
C=CCNC(=S)NC(=O)c1ccc(C)c(Br)c1	none
CCCC(=O)N1CCCC1(C)C(=O)NCc1ccc(F)cc1Cl (stereo not given)	none (no result: a7 integrin act)
CCC(Sc1nc2ccncc2[nH]1)C(=O)Nc1cc(C)ccc1C (stereo not given)	none (no result: a7 integrin act, DRD3 antagonist)
CCOC(=O)C1CCN(Cc2ccc(OC)cc2OC)CC1	none
Cc1cccc(C(=O)NCC(c2cccs2)N2CCOCC2)c1 (stereo not given)	DRD3 antagonist -57.9
CSc1ccc(S(=O)(=O)Nc2ccc(F)cc2)cc1	none
O=C(O)CC1S/C(=N/N=C/c2ccc(-c3ccc(Cl)cc3[N+](=O)[O-])o2)NC1=O (stereo not given)	DRD3 antagonist -76.6
CC(C)OC(=O)c1cc(NC(=S)Nc2ccc([N+](=O)[O-])cc2)cc(C(=O)OC(C)C)c1	DRD3 antagonist -62.6
O=C(CN1CCCC1)Nc1ccc2c(c1)CCC2	none
Nc1c(CO)nnn1-c1ccccc1	DRD3 antagonist -53.8
COc1ccc(C2CC(c3ccc(Cl)cc3)Nc3nc(NC(=O)c4ccco4)nn32)cc1 (stereo not given)	none
CN1CCCC(OC(=O)c2cc(Cl)cc(Cl)c2)C1 (stereo not given)	none
COc1ccc(/C=C2\SC(=S)N(CCC(=O)Nc3ccc(O)cc3)C2=O)cc1	none
CS(=O)(=O)N(CC(=O)Nc1ccccc1Sc1ccccc1)c1cccc(Br)c1	none
Cc1ccc(S(=O)(=O)N2[C@@H](c3ccccc3)C(C(=O)O)=CC[C@H]2c2ccc(C(C)C)cc2)cc1	DRD3 antagonist inconclusive
C#CCCOC(=O)N1C2=NC(C(=O)OC)=C(C(=O)OC)[C@@H]3N(C)c4ccccc4[C@]23C[C@H]1CO	none
CCOc1cc(C(=S)N2CCCC2)ccc1OCC(=O)Nc1c(C)cc(C)cc1C	DRD3 antagonist -54.7
COc1cc(/C(C)=N/NC(=O)c2cccc(S(=O)(=O)N3CCCC3)c2)cc(OC)c1OC	none
CC1CCCC(C)N1CCCNC(=O)CCn1c(=O)c2cccn2c2cccnc21 (stereo not given)	a7 integrin act inconclusive
COc1ccc(C(CC(=O)O)NC(=O)c2ccccc2)cc1OC (stereo not given)	DRD3 antagonist -59.6
O=C(CN1CCCCC1)Nc1cccc([N+](=O)[O-])c1	DRD3 antagonist -62.1
O=C(NCCNCc1ccc(F)cc1)c1ccco1	DRD3 antagonist -66
Nc1ccccc1SC(CC(=O)c1ccccc1)c1ccc([N+](=O)[O-])cc1 (stereo not given)	DRD3 antagonist -51.4
Clc1ccccc1Nc1nnc(-c2ccncc2)s1	none
Cn1c(=O)c2c(nc(/C=C/c3cccc(Cl)c3)n2C)n(C)c1=O	none (no result: a7 integrin act)
COc1cc(C=O)ccc1OCCOCCOc1ccc(Cl)cc1Cl	none
CC1(C)CC1C(=O)Nc1ccc([N+](=O)[O-])cc1Br (stereo not given)	none
Cc1ccccc1N1CCN(C(=O)c2cc(C3CC3)nn2-c2ccccc2)CC1	none
COCc1cc(C)[nH]c(=O)c1C#N	DRD3 antagonist -53.4
CCc1ccc(C(=O)COC(=O)c2ccc(-c3nnc(-c4ccccc4)o3)cc2)cc1	none
O=C(NCCc1ccccc1)c1ncn[nH]1	DRD3 agonist 35.4
CCC(=O)N1CCc2cc(S(=O)(=O)NC(C(=O)NCc3ccccc3)C(C)C)ccc21 (stereo not given)	DRD3 antagonist -77
COc1ccc(CCNc2nc(Cl)nc(NC(C)(C)CO)n2)cc1OC	none
CN(C)c1ccc(C2C3=C(CCCC3=O)OC3=C2C(=O)CCC3)cc1	DRD3 antagonist -55.4
COc1cccc2c1C(=O)c1c(O)c3c(c(O)c1C2=O)C[C@@](O)(C(=O)CO)C[C@@H]3O[C@H]1C[C@H](N)[C@@H](O)[C@H](C)O1	none (no result: a7 integrin act)
O=C(Oc1ccc(Cl)c2cccnc12)N1CCCCC1	none
CCOC(=O)c1c(CN2CCN(C)CC2)n(C)c2cc(Br)c(OC)cc12	DRD3 antagonist inconclusive
CN(CCO)c1cc(N2CCN(C(=O)c3ccco3)CC2)c2nonc2c1[N+](=O)[O-]	none
NC(=O)C1CCN(C(=O)CSc2nc3ccccc3[nH]2)CC1	none
Cc1ccccc1NC(=O)CSC(N)=O	none
COc1ccc(CN2CCC(C)(Oc3ccc4c(c3)OCO4)C2)c2ccccc12 (stereo not given)	none (no result: a7 integrin act)
COc1ccc(-n2nnnc2C(c2ccccc2)N2CCN(C/C=C/c3ccccc3)CC2)cc1 (stereo not given)	DRD3 antagonist -118 (no result: a7 integrin act)
c1ccc(-c2nc(N3CCOCC3)c3ccccc3n2)nc1	none
CCN(CC)CCNC(=O)Cn1nc(Cc2cccnc2)c2ccccc2c1=O	none
c1ccc(-c2nc(N3CCCCCC3)c3ccccc3n2)nc1	DRD3 antagonist -126.8
Cc1ccccc1NC(=S)NC1CCN(Cc2ccccc2)CC1	DRD3 antagonist -50
Cc1cccc(C)c1-n1nnnc1C(c1cccc2ccccc12)N1CCN(C/C=C/c2ccccc2)CC1 (stereo not given)	DRD3 antagonist -107 (no result: a7 integrin act)
O=C(NCc1cccs1)C1CCN(c2nc3ccccc3o2)CC1	none
CC(=O)c1nnn(-c2ccc(C)cc2Cl)c1C	none (no result: a7 integrin act, DRD3 antagonist)
CCOC(=O)COc1cc2c(C(=O)OCC)c(C)oc2cc1Br	DRD3 agonist 35
CCCCCCCC/C=C\CCCCCCCC(=O)NCc1ccc(O)c(OC)c1	none (no result: a7 integrin act, DRD3 antagonist)
CCC(Oc1ccccc1)C(=O)Nc1ccc(S(=O)(=O)Nc2ncccn2)cc1 (stereo not given)	none

Source: PubChem BioAssay
